Laboratory results: PubChem BioAssay (NCI)
About 83,000 compounds went through this panel and 20% of them were active in at least one assay; those are over-represented in the sample as a whole.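 Each cell line was grown in a 96-well plate and treated with one concentration of compound for 48 hours. Values below 10 were considered active.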 Active and inactive are the calls of the source.

How the values were obtained:
Assay in all cases: NCI-60 one-dose screen, 48 h (100 = growth as untreated, 0 = no growth, -100 = all killed)
Conditions in all cases: 10 µM unless noted
[1] = tested on: NCI-H23 lung
[2] = tested on: NCI-H226 lung
[3] = tested on: NCI-H322M lung
[4] = tested on: HOP-62 NSCLC
[5] = tested on: NCI-H460 lung
[6] = tested on: HOP-92 NSCLC
[7] = tested on: NCI-H522 lung
[8] = tested on: A549/ATCC NSCLC
[9] = tested on: 786-0 renal
[10] = tested on: DU-145 prostate
[11] = tested on: K-562 leukemia
[12] = tested on: MALME-3M melanoma
[13] = tested on: MDA-MB-231 breast
[14] = tested on: RXF 393 renal
[15] = tested on: SF-268 CNS
[16] = tested on: SF-295 CNS
[17] = tested on: SF-539 CNS
[18] = tested on: UACC-257 melanoma
[19] = tested on: M14 melanoma

Measured: growth

Oc1[nH]c2ccccc2c1/C=c1/cc2c(c(-c3ccc(F)cc3)n1)=Nc1ccccc1-2
active: [1] -5.74% | [4] -47.3% | [5] -23.6% | [6] -17.9% | [7] -58% | [8] -33.7% | [9] -76.8% | [10] 9.34% | [11] 2.88% | [12] -54.5% | [13] -4.54% | [14] -57.1% | [16] -19.1% | [17] -65.6% | [19] -36.8%
inactive: [2] 19.4% | [3] 58.7% | [15] 15.4% | [18] 20.9%

C=C1C(=O)O[C@H]2[C@H]1CC/C(Cn1cc(CNCCc3c[nH]c4ccccc34)nn1)=C\CC[C@@]1(C)O[C@@H]21
active: [7] 3.17%
inactive: [1] 95% | [2] 101% | [3] 86.8% | [4] 86.3% | [5] 104% | [6] 61.6% | [8] 95.7% | [9] 99.1% | [10] 104% | [11] 32% | [12] 76% | [13] 92.4% | [14] 85.4% | [15] 95.8% | [16] 102% | [17] 81.1% | [18] 77.4% | [19] 84.3%

CC(c1ccc(-n2cccn2)cc1)c1cnc(N2CCc3ccc(C(N)=O)cc3C2)s1 (centres undefined)
inactive: [1] 59% | [2] 43.6% | [3] 86.8% | [4] 82.2% | [5] 74.5% | [6] 71% | [7] 41% | [8] 65.8% | [9] 65.8% | [10] 88.2% | [11] 30.4% | [12] 72.4% | [13] 72.5% | [14] 82.2% | [15] 86% | [16] 52.3% | [17] 70.7% | [18] 48.7% | [19] 45.6%

N#C/C=C(\c1ccc([N+](=O)[O-])cc1)n1nnc2cc(Cl)c(Cl)cc21
inactive: [1] 40.8% | [2] 39.7% | [3] 46.1% | [4] 31.2% | [6] 45.2% | [8] 53.2% | [11] 13.9% | [12] 40.7% | [15] 20.3% | [16] 14.1% | [18] 45.6% | [19] 21.1%
active: [5] -8.66% | [7] 2.18% | [9] -26.7% | [10] -21.2% | [13] 2.77% | [14] 0.579% | [17] -9.65%

CC(C)n1nc(C#Cc2cccc3cc(-c4cccc(C(F)(F)F)c4)ncc23)c2c(N)ncnc21
active: [11] 2.23%
inactive: [1] 78.6% | [2] 48.2% | [3] 94.8% | [4] 59.7% | [5] 48.9% | [6] 78% | [7] 43.7% | [8] 44.4% | [9] 89% | [10] 89.4% | [12] 93.1% | [13] 59.8% | [14] 81.7% | [15] 76% | [16] 91% | [17] 54.4% | [18] 82.7% | [19] 56.2%

COc1cc2nc(Nc3ccc(F)cc3)nc(N)c2cc1OC
active: [16] -2.33%
inactive: [1] 95.1% | [2] 81.7% | [3] 95.4% | [4] 112% | [5] 99.5% | [6] 63.9% | [7] 92% | [8] 92.6% | [9] 87.1% | [10] 93.5% | [11] 77.8% | [12] 105% | [13] 81.7% | [14] 54.5% | [15] 90% | [17] 95.5% | [18] 102% | [19] 107%

CCCCCCNCc1cc(C(C)(C)C)cc(CNCCCCCC)c1O
inactive: [16] 29.4%
active: [1] -8.06% | [2] -60.5% | [3] -78.9% | [4] -90.1% | [5] -76.3% | [6] -36.3% | [7] -66% | [8] -85.4% | [9] -90.5% | [10] -78.7% | [11] -48.8% | [12] -73.2% | [13] -83.6% | [14] -93.3% | [15] 9.67% | [17] -89.9% | [18] -84.1% | [19] -88.6%

c1ccc2c(c1)nc(-n1ccnc1)c1nc3ccccc3n12
inactive: [1] 65.8% | [2] 65.7% | [3] 71.9% | [4] 47.9% | [5] 40.7% | [6] 80.9% | [7] 26.9% | [8] 54.3% | [9] 73.1% | [10] 76.9% | [11] 88.1% | [12] 92.9% | [13] 72.3% | [14] 64.9% | [15] 37.9% | [16] 83.7% | [17] 66% | [18] 82.3% | [19] 93.1%

COc1ccc(/C=C(\C#N)n2nnc3cc(F)c(F)cc32)c(OC)c1OC
inactive: [1] 71.8% | [2] 83% | [3] 76% | [4] 82.9% | [5] 71.4% | [6] 83.5% | [7] 51.4% | [8] 84.2% | [9] 93.9% | [10] 24.5% | [11] 23% | [12] 93.4% | [13] 61.7% | [14] 41.1% | [15] 83.5% | [16] 105% | [17] 92.1% | [18] 64.4% | [19] 72.7%

O=C(NCCOCCOCCNc1cccc2c1C(=O)N(C1CCCNC1=O)C2=O)c1cc2c(o1)C(=O)c1ccccc1C2=O (centres undefined)
inactive: [6] 22.2%
active: [1] -42.8% | [2] -79.8% | [3] -62.1% | [4] -65.2% | [5] -70.7% | [7] -52.7% | [8] -45.5% | [9] 3.9% | [10] -90.8% | [11] 9.04% | [12] -94.9% | [13] -2.54% | [14] -35.4% | [15] -9.46% | [16] -91.9% | [17] -86.2% | [18] -84.1% | [19] -52.7%

COC(=O)/C(=C\c1ccc(OC)cc1)C(=O)N1c2ccccc2Sc2ccccc21
inactive: [1] 72.7% | [2] 75.1% | [3] 83% | [4] 64% | [5] 96.7% | [6] 38.7% | [8] 56.2% | [9] 70.5% | [10] 78.5% | [11] 11.1% | [12] 32.9% | [13] 54.2% | [14] 47.7% | [15] 54.6% | [16] 38.8% | [17] 42.1% | [18] 65.4% | [19] 23.3%
active: [7] 2.63%

COc1cccc(-c2nc3sccn3c2-c2ccnc(NCCNS(=O)(=O)c3c(Cl)cccc3Cl)c2)c1
inactive: [1] 60.2% | [2] 57.4% | [3] 87.4% | [4] 88.4% | [5] 61% | [6] 43% | [7] 60.5% | [8] 47.1% | [9] 62.6% | [10] 63% | [11] 29.3% | [12] 77.8% | [13] 76.7% | [14] 69.9% | [15] 26.1% | [16] 60.7% | [17] 85.9% | [18] 85.1% | [19] 57.7%

O=C(Oc1ccc([N+](=O)[O-])cc1)c1ccc(CBr)cc1
active: [7] -21.2%
inactive: [1] 98.5% | [2] 106% | [3] 100% | [4] 139% | [5] 100% | [6] 88.5% | [8] 97.9% | [9] 108% | [10] 107% | [11] 86.7% | [12] 97.9% | [13] 84.8% | [14] 114% | [15] 100% | [16] 103% | [17] 97% | [18] 92.6% | [19] 105%

NC(N)=N/N=C/CO
inactive: [1] 103% | [2] 99% | [3] 99.7% | [4] 105% | [5] 104% | [6] 108% | [7] 106% | [8] 97.9% | [9] 99.9% | [10] 101% | [11] 99.2% | [12] 111% | [13] 111% | [14] 109% | [15] 105% | [16] 103% | [17] 97.5% | [18] 95.9% | [19] 99%

CCCCCCCCn1cc(C2=C(c3coc4ccc(OC)cc34)C(=O)NC2=O)c2ccccc21
active: [2] -38.6%
inactive: [1] 54.4% | [3] 99% | [4] 116% | [5] 101% | [6] 94.2% | [7] 96.7% | [8] 101% | [9] 104% | [10] 106% | [11] 121% | [12] 89.5% | [13] 102% | [14] 105% | [15] 97.2% | [16] 97.2% | [17] 95.7% | [18] 94.7% | [19] 96.1%

C[C@@H]1CC[C@@H]2[C@@H]1[C@H](OC(=O)c1ccc3ccccc3c1)[C@]1(C3CCCCC3)C[C@@H](OC(=O)CO)[C@@]2(C)O1
active: [9] -7.27% | [14] 8.34%
inactive: [1] 65.1% | [2] 51.8% | [3] 81.5% | [4] 68% | [5] 49.9% | [6] 34.9% | [7] 49.4% | [8] 48.8% | [10] 72.1% | [11] 39.6% | [12] 99.9% | [13] 63.1% | [15] 31.4% | [16] 68.2% | [17] 90.2% | [18] 63.3% | [19] 61.4%
